Data taken from PubChem BioAssay (NCI).
The panel holds about 79,000 compounds, 15% with a hit somewhere; the sample as a whole holds those more often. A number with no mark means an inactive call. Calls of active or inactive are those of the source. Rule as the data show it: active = growth inhibition above about 70%; inactive = the rest. Where a SMILES comes first, the peptide text is derived from it.

What was measured:
[1] = NCI Yeast Anticancer Drug Screen. Data for the rad50 strain (AID 155);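 also: 0% = growth of vehicle-only cultures of the same strain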; details: S. cerevisiae rad50 strain growth inhibition; at 50.0 µM; hits give high values
Outline: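 DNA repair mutant yeast, compound exposure, growth read-out; inhibition is taken relative to vehicle.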

[2] = NCI Yeast Anticancer Drug Screen. Data for the mec2-1 strain (AID 157); details: S. cerevisiae mec2-1 strain, at 50.0 µM, hits give high values
Outline: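 Using mec2-1 yeast: add compound, measure growth, express inhibition versus vehicle-treated cultures.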

[3] = NCI Yeast Anticancer Drug Screen. Data for the sgs1 mgt1 strain (AID 161);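 also: 0% = growth of cultures given vehicle only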; details: S. cerevisiae sgs1 mgt1 strain, at 50.0 µM, hits give high values
Outline: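 This yeast growth screen uses a strain with defined DNA-repair lesions; compound-treated growth is compared with vehicle-treated growth.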

[4] = NCI Yeast Anticancer Drug Screen. Data for the cln2 rad14 strain (AID 165);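 also: 0% = growth equal to vehicle treated cultures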; details: S. cerevisiae cln2 rad14 strain, at 50.0 µM, hits give high values
Outline: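 Yeast strain cln2 rad14, bearing defects in cell cycle control and DNA repair, serves as the test system; values reflect growth inhibition compared with vehicle.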

[5] = NCI Yeast Anticancer Drug Screen. Data for the bub3 strain (AID 167); details: S. cerevisiae bub3 mutant strain, at 50.0 µM, hits give high values
Outline: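 In this screen, a yeast mutant lacking normal mitotic checkpoint function is challenged with compound. Relative growth versus vehicle gives the inhibition value.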

[6] = NCI Yeast Anticancer Drug Screen. Data for the mlh1 rad18 strain (AID 175); details: S. cerevisiae mlh1 rad18 strain growth inhibition; at 50.0 µM; hits give high values
Outline: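 Steps: expose repair-defective yeast to compound; measure growth; express inhibition against vehicle-treated controls.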

SMILES | growth inhibition [1] | growth inhibition [2] | growth inhibition [3] | growth inhibition [4] | growth inhibition [5] | growth inhibition [6]
CCCC[P+](C)(CC[P+](C)(c1ccccc1)c1ccccc1)c1ccccc1 (stereo unspecified) | 36.3% | 80.8% (active) | 69% | 96.5% (active) | 98.1% (active) | 37.3%
Cc1ccc(S(=O)(=O)N2CCCN(S(=O)(=O)c3ccc(C)cc3)COC2)cc1 | 4.1% | 11.6% | -8.4% | 3.1% | -10.4% | -1.25%
O=C(NCCc1ccccc1Br)c1ccccc1 | 8.25% | -26.6% | -5.95% | 18.8% | 28.7% | -6.35%
Cc1cc(O)c(C(c2ccc(C#N)cc2)c2c(O)cc(C)[nH]c2=O)c(=O)[nH]1 | -1.05% | -31.9% | 1.95% | -6.2% | 4.6% | -6.35%
CC(=O)OCC(OC(C)=O)C(OC(C)=O)c1cnn(-c2ccccc2)n1 (stereo unspecified) | 12.6% | -1.5% | 2.5% | 17.7% | 24.6% | 22%
CCCC1(C)COC(C)(CCC)OC1 (stereo unspecified) | -31.6% | -8.3% | -17.9% | -34.4% | -16.9% | -0.45%
Oc1cc(-n2cccn2)c(O)cc1-n1cccn1 | 23.1% | -4.75% | 15.3% | 5.25% | 12.2% | -39%
Cc1ccc2nc(CC(=O)c3ccc(F)cc3)c(=O)[nH]c2c1 | 1.85% | 18.8% | 16.1% | 27.8% | 18.1% | 34.9%
CC(C)NS(=O)(=O)c1ccccc1 | 19.4% | -3.1% | 10.6% | 6.75% | 0.6% | 26.9%
O=[N+]([O-])c1ccc(F)cc1C(F)(F)F | 19.1% | -17.4% | 32.4% | -10.2% | 0.2% | 43.5%
CC1=C(C(=O)NCCc2ccccc2)CC(C(=O)NCCc2ccccc2)=C(C)N1 | -9.8% | 6.4% | 5.75% | 14.5% | -13.2% | -32.1%
Nc1c(-c2nc3ccccc3[nH]2)sc(=S)n1-c1ccccc1 | -6.4% | -21.4% | 1.75% | 2.2% | -4.2% | -17.9%
O=C(Nc1cc(Cl)c(I)cc1Cl)C(F)(F)F | 55.4% | 10.8% | 29.7% | -8.35% | 7.05% | 18.8%
CCOC(=O)C#Cc1ccc(C#CC(=O)OCC)cc1 | -0.5% | 19.4% | 6.45% | -2.95% | 1.95% | 51%
COc1ccc(/C(C)=N/NC(=O)CC(=O)N(C(=O)c2ccccc2)c2ccc(C)cc2)cc1 | -8.45% | -36% | -6.5% | 8.15% | -27.2% | -17.9%
CC1NC(=O)C2CCCN2C(=O)C2CCCN2C(=O)C(C(C)C)NC(=O)C(Cc2ccccc2)NC(=O)C(Cc2ccccc2)NC(=O)C2CCCN2C(=O)C2CCCN2C(=O)C(Cc2ccccc2)NC(=O)C(Cc2ccccc2)NC1=O (stereo unspecified) (cyclo(AFFPPFFVPP); configuration not given here) | 6.65% | -8.5% | -2.35% | 2.8% | 1.25% | 16.6%
C=CCOC(=O)OC(C)C(=O)OCC=C (stereo unspecified) | 27% | 13.1% | 15.4% | 7.55% | -2.25% | -2.5%
Nc1nc2c(c(-c3nc(N)nc4c3CCC4)n1)CCC2 | 9.7% | 15.4% | 11.6% | 7% | -1.75% | 10.8%

SMILES | growth inhibition [1] | growth inhibition [2] | growth inhibition [3] | growth inhibition [4] | growth inhibition [5] | growth inhibition [6]
O=C(C[n+]1ccccc1-c1ccccn1)c1ccc(-c2ccccc2)cc1 | 7.9% | 10.7% | 22.4% | -14.7% | 1% | 34.6%
COc1ccc(OC)c(NC(=O)NN(C)C)c1 | -31.4% | -38.8% | -2.25% | 7.95% | -21.1% | -21.6%
COc1nc(C(=O)O)c(Cl)c(OC)c1Cl | -34.6% | -21.8% | -40.5% | -4.95% | -39.6% | -35%
Cc1ccc(S(=O)(=O)OCC2(COS(=O)(=O)c3ccc(C)cc3)CCC2)cc1 | -7.8% | -7.75% | 0.25% | -8.95% | 16% | -15%
O=[N+]([O-])c1ccc(/C=C/c2csnn2)cc1 | -16.7% | -31.8% | -13.8% | 22% | 2% | -24.6%
C=CCOC/C=C\CCOCC/C=C/COCC=C (tested in a mixture with another compound) | 5% | 1.3% | 6.25% | -13.6% | 2.45% | 2.35%
O=C(Nc1c[nH]c(=O)[nH]c1=O)Oc1ccccc1 | -5.65% | -6.7% | -4.8% | -1% | -50% | 5.05%
CNCC(=O)NC(CO)C(=O)NC(CO)C(=O)NC1C(C(N)=O)OC(n2ccc(N)nc2=O)C(O)C1O (stereo unspecified) | 13.3% | 10.3% | 8.75% | 38.5% | 23.9% | 24.3%
O=C1N=C2C=CC=CN2CC1O (stereo unspecified) | -0.4% | -11.2% | -7.7% | -13.2% | 11.5% | 15.3%
CCS(=O)(=O)OCCOC | -2.65% | -26.1% | -17.1% | 57.6% | -14.8% | 10.2%
COc1ccccc1NC(=O)CC(=O)n1nc(C)c(N=Nc2ccccc2F)c1C | -41.6% | 1.45% | -28.2% | 6.8% | -31.9% | -30.3%
CC(C)[C@@H]1CC[C@@H](C)C[C@H]1N | -16.7% | 7.8% | -8.85% | -35.5% | 3.95% | -11.2%
O=C(Nc1ccccc1)C1C2C=CC(C2)C1C(=O)Nc1ccccc1 (stereo unspecified) | 0.2% | 27.9% | 5.05% | -11.7% | 21.4% | -8.25%
CCCCCCCCCCCc1cc(=O)n(-c2cc(Cl)ccc2Cl)n1C | 99.1% (active) | 99.3% (active) | 99.5% (active) | 98.7% (active) | 99% (active) | 99.2% (active)
Cc1cc(S(=O)(=O)Nc2nnc3c4ccccc4cnn23)c(S)cc1Cl | -38% | -24.4% | -21% | 2.7% | -15.8% | -31.6%
CC(=O)OCC1OC(N2C(c3ccccc3)=CC(c3cccs3)C(C#N)=C2S)C(OC(C)=O)C(OC(C)=O)C1OC(C)=O (stereo unspecified) | 27.4% | 28.9% | 40.6% | 18% | 46.2% | 23.3%
NC(=O)C(=Cn1c(=S)[nH]c2ccccc21)C(N)=O | -51.9% | -23.2% | -19.1% | -0.5% | -1.8% | -28.2%
COc1ccc2c(NCCCCCCNc3c4ccccc4nc4cc(OC)ccc34)c3ccccc3nc2c1 | 89.9% (active) | 91.6% (active) | 92.5% (active) | 87.5% (active) | 91.5% (active) | 89.7% (active)
